Assay [1] is described as follows: Tanguay_ZF_120hpf_CIRC_legacy: (Legacy) Oregon State University Tanguay Lab 120 Hour Post-fertilization zebrafish Assay for Circulatory Malformation (AID 2283651). The method, boiled down:
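Read-out: presence or absence of circulatory malformation at 120 hpf, scored by brightfield microscopy, fitted in the gain-of-signal direction against DMSO baseline. Wild-type 5D larvae were exposed from 6 hpf after enzymatic chorion removal.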

The nature of assay [2]: Tanguay_ZF_120hpf_SWIM_legacy: (Legacy) Oregon State University Tanguay Lab 120 Hour Post-fertilization zebrafish Assay for Swim Bladder Malformation (AID 2283654).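 Also: swim bladder malformation in each larva scored yes or no under brightfield.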 The method, boiled down:
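Dechorionated Tropical 5D wild-type embryos, placed singly from 6 hpf, were statically exposed at 28C to 120 hpf with 0.64% DMSO final; swim bladder malformation was scored present/absent by brightfield microscopy, gain of signal relative to DMSO controls.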

Assay [3] can be described thus: Tanguay_ZF_120hpf_TRUN_legacy: (Legacy) Oregon State University Tanguay Lab 120 Hour Post-fertilization zebrafish Assay for Truncated Body (AID 2283655). The gist of the method:
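5D wild-type larvae; pronase dechorionation; static exposure 6→120 hpf, 28C; DMSO 0.64% final; 5uM trimethyltin chloride positive control. Readout: presence/absence of truncated body, analyzed relative to DMSO.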

The nature of assay [4]: Tanguay_ZF_120hpf_CFIN_legacy: (Legacy) Oregon State University Tanguay Lab 120 Hour Post-fertilization zebrafish Assay for Caudal Fin Malformation (AID 2283649). The method, boiled down: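 Embryos were collected from Tropical 5D wild-type adults and dechorionated at 4 hpf. At 6 hpf each was exposed, one per well, at 0.64% DMSO and 28C. At 120 hpf fin morphology was scored; dead embryos were excluded.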

A short description of assay [5]: Tanguay_ZF_120hpf_NC_legacy: (Legacy) Oregon State University Tanguay Lab 120 Hour Post-fertilization zebrafish Assay for Notochord and Tail Malformation (AID 2283656). The gist of the method:
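Dechorionated Tropical 5D wild-type zebrafish embryos, one per well from 6 hpf, statically exposed to 120 hpf at 28C in 0.64% DMSO final. Notochord distortion scored present/absent by brightfield; dead embryos excluded.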

Assay [6] has as its system Thyroperoxidase (TPO), gene 54314. The experiment in a line: CCTE_Simmons_AUR_rTPO: CCTE's Amplex UltraRed Assay for Thyroperoxidase (TPO) Inhibition, Simmons Lab (AID 2283662).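 As to AC50: potency for loss of signal meaning inhibition of peroxidase activity.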 The gist of the method: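 Rat thyroid microsomes (5 ug protein) with 25 uM Amplex UltraRed and 300 uM H2O2 in 200 mM phosphate buffer, 30 min at 37C in dark; fluorescence 544/590 nm. Eight concentrations, 5 nM–87.5 uM final, 0.5% DMSO, triplicate biological replicates.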

From PubChem BioAssay (EPA / NIEHS) come the findings set out here.

Molecules are shown by their SMILES. Records with an inconclusive call do not appear. Activity calls are given as the source filed them. The calls were made as follows: active = hit-call score of the fitted dose curve at least 0.9, where 1 is the maximum; inconclusive = response in the unintended direction; inactive = score below 0.9.

For `Clc1cccc(Cl)c1`, the molecule was classed as inactive in assay [1], in assay [2] and in assay [3].

Consider `CC(C)(C)c1ccccc1O`, for which the molecule was called inactive in assay [4], in assay [1], in assay [2], in assay [3], in assay [5] and in assay [6].

Consider `CCCCCCCCCCCCc1cccc(S(=O)(=O)O)c1`, for which the molecule was called inactive in assay [1], in assay [2], in assay [3] and in assay [5]. In addition, the AC50 in assay [6] is 39.4 µM (active).

Consider `N#Cc1cccnc1`, for which the call in assay [4], in assay [1], in assay [2] and in assay [5] was inactive.

For `Nc1ccc(N)cc1`, the AC50 in assay [6] was 5.63 µM (active).

As for `COc1ccccc1N`, the molecule was called inactive in assay [1] and in assay [2]. Also, in assay [6], the AC50 is 0.39 µM (active).

On to `CC(C)O.CC(C)O.OCCN(CCO)CCO.OCCN(CCO)CCO.[Ti]`, for which the molecule was called inactive in assay [1], in assay [2] and in assay [5].

For `O=C(N[C@H]1CN2CCC1CC2)c1ccc2c(c1)OCCO2`, the call in assay [4], in assay [1], in assay [2], in assay [3] and in assay [5] was inactive.

With `O=C(CCl)Nc1ccccc1`, in assay [6], the half-maximal activity concentration (AC50) was 16 µM (active).

Consider `O=C(O)C1(c2ccc3c(c2)OC[C@H](Cc2ccc(-c4ccccc4)cc2)[C@H]3O)CCCC1`, for which the call in assay [1], in assay [2] and in assay [3] was inactive. In addition, the AC50 in assay [6] was 33.4 µM (active).

Consider `OCCN(CCO)CCO`, for which the result in assay [4], in assay [1], in assay [2], in assay [3] and in assay [5] was inactive.

On to `Nc1ncn[nH]1`, for which, in assay [6], the concentration at half-maximal activity (AC50) was 2.24 µM (active).

Regarding `COc1ccc(N)cc1`, in assay [6], the concentration at half-maximal activity (AC50) was 1.44 µM (active).

Take `CCOP(=S)(OCC)O/N=C(\C#N)c1ccccc1`: in assay [6], the AC50 was 20.7 µM (active).

In the case of `CN(N=O)C(N)=O`, the half-maximal activity concentration (AC50) in assay [6] was 58.9 µM (active).

In the case of `O=c1[nH]c(=O)n(Cl)c(=O)n1Cl`, the molecule was called inactive in assay [6].

Regarding `O=S1(=O)OC(c2cc(Br)c(O)c(Br)c2)(c2cc(Br)c(O)c(Br)c2)c2ccccc21`, in assay [6], the AC50 is 25.9 µM (active).

For `CCOP(=S)(OCC)SCS(=O)(=O)C(C)(C)C`, the AC50 in assay [6] was 43.8 µM (active).
